Assay outcomes deposited in PubChem by National Center for Advancing Translational Sciences (NCATS).
TDP1 cell CPT = qHTS for Inhibitors of human tyrosyl-DNA phosphodiesterase 1 (TDP1): qHTS in cells in presence of CPT; Potency, µM (titrated, usually from 46.2 µM), hits mostly inhibitors; 420,000 compounds, 12% hits; chicken DT40 Tdp1-/-;hTDP1 cells + 20 nM CPT, ATP luminescence, 48 h; further: nearly all actives have a fitted effect of over 55% in size
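Cell growth measured by CellTiter-Glo luminescence after a minimum 48 h, 37 C compound exposure with 20 nM CPT in Tdp1-knockout DT40 cells stably expressing hTDP1, seeded 400/well; qHTS titration format.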
Gal4-VP16 FLuc = VP16 counterscreen qHTS for inhibitors of ROR gamma transcriptional activity | Drosophila S2 Gal4-VP16 UAS-luciferase, luminescence, 20 h | Potency, µM (highest dose often 53.6 µM), usual class: inhibitors | 310,000 compounds, 3.5% hits | AID 2546, 2010;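 further: Gal4-VP16 expression switched on by copper sulfate through the metallothionein promoter; nearly all actives have a fitted effect of over 50% in size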
TDP1 cell noCPT = qHTS for Inhibitors of human tyrosyl-DNA phosphodiesterase 1 (TDP1): qHTS in cells in absence of CPT | Potency, µM (highest dose often 46.2 µM), most hits filed as inhibitors | 420,000 compounds, 15% hits | DT40 Tdp1-/- hTDP1 cells, no CPT, ATP luminescence, 48 h; further: nearly all actives have a fitted effect of over 55% in size
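Growth kinetics read by CellTiter-Glo luminescence after ≥48 hr at 37 °C. Cells: DT40 Tdp1-/- stably carrying human TDP1, 400 per well, compound exposure in the absence of CPT (DMSO vehicle).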
IL1B secr inh = qHTS for Inhibitors of Inflammasome Signaling: IL-1-beta AlphaLISA Primary Screen. THP-1 LPS/ATP IL-1B secretion, AlphaLISA, 16 h; active compounds read low. activity change, % at 57.5 µM. 360,000 compounds, 4.7% hits; in the data active means activity change below about -50%; inconclusive means mostly about -30% to -49%
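THP-1 cells pretreated 1 hr with compounds (up to 57.5 uM final), then stimulated with LPS (250 ng/mL final) plus ATP (1.25 mM final); secreted IL-1B measured by AlphaLISA after 16 hr, decreased signal indicating inhibition.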
RORg inh = qHTS for inhibitors of ROR gamma transcriptional activity | AID 2551, 2010 | Nuclear receptor ROR-gamma (Mus musculus), P51450 | Potency, µM (doses to about 53.6 µM), most hits filed as inhibitors | 310,000 compounds, 5.4% hits | Drosophila S2 Gal4-RORgamma UAS-luciferase reporter, 20 h; further: nearly all actives have a fitted effect of over 60% in size
Target sequence (P51450 whole entry, looked up, the tested form may be a part): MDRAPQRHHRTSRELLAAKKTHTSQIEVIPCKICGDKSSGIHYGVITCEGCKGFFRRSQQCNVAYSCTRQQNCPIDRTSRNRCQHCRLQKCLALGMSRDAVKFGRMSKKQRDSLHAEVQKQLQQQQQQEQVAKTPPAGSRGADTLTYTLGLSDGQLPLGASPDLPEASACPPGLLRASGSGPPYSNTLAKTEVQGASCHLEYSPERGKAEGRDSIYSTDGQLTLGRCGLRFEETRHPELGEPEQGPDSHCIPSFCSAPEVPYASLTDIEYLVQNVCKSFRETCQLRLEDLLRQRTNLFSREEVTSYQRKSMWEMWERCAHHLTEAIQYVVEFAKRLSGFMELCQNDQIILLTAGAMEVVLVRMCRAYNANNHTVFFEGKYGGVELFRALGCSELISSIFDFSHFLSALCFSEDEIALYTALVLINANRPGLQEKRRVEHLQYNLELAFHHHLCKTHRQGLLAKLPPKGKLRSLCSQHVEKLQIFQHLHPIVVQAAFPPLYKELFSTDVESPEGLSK
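Drosophila S2 cells stably expressing Gal4-DBD/mouse RORγ fusion under metallothionein promoter plus UAS-luciferase; compound 1 h, then 700 uM CuSO4 induction for 20 h at ambient temperature; inhibition read as reduced luminescence.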
ELG1 repair inh = qHTS screen for small molecules that inhibit ELG1-dependent DNA repair in human embryonic kidney (HEK293T) cells expressing luciferase-tagged ELG1; 330,000 compounds, 2.3% hits; Potency, µM (series often up to 46.1 µM), usual class: inhibitors; HEK293T ELG1-luciferase reporter, luminescence, 16 h; DNA damage induced by 5-fluorouridine; AID 504467, 2011; further: nearly all actives have a fitted effect of over 55% in size
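Cells (2,000 per well) received 5-fluorouridine plus test compound or DMSO and were incubated 16 hr at 37 °C, 5% CO2. Luciferase activity was read by luminescence 30 min after ONE-Glo addition; signal suppression marked inhibition of damage-induced ELG1 function.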
Hits are given with their value; 0 = inactive; ? = inconclusive; - = not tested or not shown; ! = repeats disagree; [ ] = another dose, or the depositor's remark. Hits are enriched below; roughly 21% of the tested compounds scored in any of these assays. Unless noted, the call rests on the fitted dose curve; in most records, active means well fitted curve in the direction sought with a large enough effect; inconclusive means small, poorly fitted or top-dose-only effect, or another doubt; inactive means no such curve, though single readings can be large; an effect the other way counts as inactive or inconclusive.

SMILES	TDP1 cell CPT	Gal4-VP16 FLuc	TDP1 cell noCPT	IL1B secr inh	RORg inh	ELG1 repair inh
CCOC(=O)c1cc2ccccc2n1C1CCN(C)CC1	?	-	25.9µM	0	-	-
CSc1cccc(NC(=O)C2CCCN(S(=O)(=O)c3ccc4c(c3)CCCN4C(C)=O)C2)c1 (stereo unspecified)	18µM	-	21µM	-	-	-
S=c1nc(C2CCCCC2)n(-c2ccccc2)[nH]1	?	0	23µM	0	2.8µM	0
S=C1NC2=C(CCCC2=C2SCCS2)C(c2ccccc2)N1 (stereo unspecified)	0	?	16µM	-84	7.1µM	?
O=C(NCCC1=CCCCC1)C1CC(=O)N(Cc2ccccc2)C1 (stereo unspecified)	0	0	0	0	0	0
CCCNC(=O)C1CCC(Cn2c(=O)c3sccc3n(CC(=O)N3CCCC3)c2=O)CC1 (stereo unspecified)	0	-	0	-	-	-
Cc1cc(C)c2nc(N3CCC(C(=O)N4CCN(C(=O)c5ccco5)CC4)CC3)sc2c1	?	0	15µM	?	0	16µM
Cc1c(/C=N/NC(=O)C2(O)c3ccccc3-c3ccccc32)cnn1C	0	0	0	0	0	0
N/C(=N\OC(=O)C(c1ccccc1)c1ccccc1)c1ccncc1	0	0	29.1µM	0	0	0
CC(C)(C)c1ccc(S(=O)(=O)N2CCNC(=O)C2)cc1	0	-	0	0	-	?
CC(C)C[C@H](NC(=O)c1nc[nH]c1C(=O)NCc1ccccc1)C(=O)OC(C)(C)C	?	10µM	?	0	4.5µM	0
C/C(CCN1CCCc2nc(C)c(C)cc21)=N\O[C@@H](C)CN1CCCCc2nc(C)c(C)cc21	-	0[10 µM]	-	-	0[10 µM]	-
Cc1cc2c(cc1C)CSC(c1ccccc1OC(=O)C(C)C)SC2	?	0	11.2µM	0	0	0
O=C(c1cc2nc(-c3ccccc3)cc(-c3ccccc3)n2n1)N1CCCC1	?	0	?	-66.9	0	?
Cn1c(=S)c2[nH]c(SCCC(C)(C)C)nc2n(C)c1=O	1.5µM	-	1µM	0	-	-
CC1(C)N=C(SCC(=O)Nc2ccc(Cl)cc2)C(c2ccc(Cl)cc2)=N1	?	0	18µM	-109	0	?
CCN(CC)C(=O)COc1ccc(Br)cc1Cl	0	0	0	0	0	0
O=C(CS(=O)(=O)c1cccc2nsnc12)NCc1ccccc1	0	-	0	-	-	-
CC(C)(C)c1ccc(S(=O)(=O)NC(=O)C2(C)CCN2C(=O)CC2CCCCC2)cc1 (stereo unspecified)	0	-	0	0	-	-
CCCCn1c(-c2ccccc2)nnc1-c1ccccc1	?	0	?	0	0	?
COc1ccc(NC(=O)N2CCC3(CC2)CCN(C(=O)c2csnn2)CC3)cc1	0	0	0	-	0	-
O=C(Cc1cccs1)NCCc1csc(-c2ccccc2)n1	0	0	?	0	?	0
Cc1cccc(CS(=O)(=O)c2ncc(Cl)c(C(=O)NCc3ccc4c(c3)OCO4)n2)c1	2.91µM	3.16µM	4.61µM	-96.4	6.31µM	0
CCOc1ccc(NC(=O)CN(C)C(=O)C2(c3ccccc3)CC2)cc1OCC	0	-	0	0	-	0
COc1ccc(/C=N/NC(=O)Cn2nc(C)c([N+](=O)[O-])c2C)cc1	12µM	0	?	0	0	0
SMILES	TDP1 cell CPT	Gal4-VP16 FLuc	TDP1 cell noCPT	IL1B secr inh	RORg inh	ELG1 repair inh
COc1ccccc1N(C)S(=O)(=O)c1ccc(C(=O)NCC2CCCCC2)cc1	?	-	18µM	0	-	?
Oc1cccc(C(O)CNCc2ccc(OCc3ccc(Cl)cc3Cl)cc2)c1 (stereo unspecified)	?	0	14.6µM	-90.6	0	0
O=c1ccc2c(ccc3ncccc32)o1	0	-	12µM	?	-	-
COc1ccc(/C=C/C(=O)c2sc(-c3ccc(Cl)cc3)nc2C)cc1	-	0	-	-	0	0
CCO[C@H]1O[C@@H]([C@H](COCc2ccccc2)OCc2ccccc2)[C@@H](OCc2ccccc2)[C@H]1O	-	0	-	-	0[2.98 µM]	-
CCCN(CC(=O)Nc1ccc(NC(C)=O)cc1)CC(=O)Nc1ccc(F)c(F)c1F	0	0	?	0	0	0
NC(=S)N/N=C/c1cn(-c2ccccc2)nc1-c1cccnc1	11.6µM	8.91µM	2.91µM	0	6.31µM	0
O=C(NC(c1ccc(F)cc1)c1ccc2ccccc2n1)C1CCN(CCOc2ccc(Cl)cc2Cl)CC1 (stereo unspecified)	16µM	-	?	?	-	-
COC1=CC(=O)OC(c2cccc(Cl)c2)C1 (stereo unspecified)	0	-	0	0	-	-
O=C(CSc1nccn1C1CCCC1)Nc1ccccc1	0	-	0	-	-	-
C=CCN(CC=C)S(=O)(=O)c1ccc(NC(=S)NC(=O)c2ccco2)cc1	?	?	18µM	0	0	?
Cc1ccccc1-c1nc(CS(=O)(=O)CC(=O)NCCCN2CC(C)CC(C)C2)c(C)o1 (stereo unspecified)	?	?	?	?	0	0
CN(C)c1nn2c(-c3ccccc3)nnc2o1	0	-	0	0	-	-
O=C(Cc1ccccc1)NC(=S)Nc1ccc(OC(F)F)cc1	0	11µM	0	0	20µM	0
NS(=O)(=O)c1ccc(Oc2ccc(S(N)(=O)=O)cc2)cc1	0	0	0	0	0	0
CO[C@H]1/C=C/O[C@@]2(C)Oc3c(C)c(O)c4c(O)c(c(/C=N\N5CCN(C6CCCC6)CC5)c(O)c4c3C2=O)NC(=O)/C(C)=C\C=C\[C@H](C)[C@H](O)[C@@H](C)[C@@H](O)[C@@H](C)[C@H](OC(C)=O)[C@@H]1C	-	0	-	-	0	-
Cc1cccc(C)c1C(OCCN(C)C)C1CCCCC1 (stereo unspecified)	18µM	0	?	0	0	0
Cc1ccccc1OCC(=O)Nc1ccc(C(=O)OCc2cc(=O)n3ccsc3n2)cc1	?	-	0	-	-	-
COc1ccccc1CNCC(c1ccccc1)c1ccccc1	-	0	-	-	0	0
CC1CC1C(=O)OCC(=O)NC(=O)NCc1ccco1 (stereo unspecified)	0	0	0	0	0	0
O=C(CNc1ccc(Br)cc1)Nc1ccc(S(=O)(=O)N2CCCCC2)cc1	?	-	29.1µM	0	-	-
COc1cc(Br)cc(/C=C/c2ccc3cccc(O)c3n2)c1OC	?	?	?	0	2.5µM	0
CC(C)OC(=O)/C=C1\C[C@@H](c2ccccc2C(F)(F)F)O[C@@H](c2ccccc2C(F)(F)F)O1	?	-	20.6µM	0	-	-
